The entries come from a sample that favours hits as a whole.
RE007 growth inh: less growth of the S. pombe RE007 Vpr strain | AID 651644 | S. pombe RE007 Vpr strain, BacTiter-Glo ATP luminescence, 24 h | 360,000 compounds, 0.21% hits | Potency, µM (series often up to 92.2 µM), hits mostly inhibitors; active = well fitted falling curve with a large enough effect; inconclusive = small, poorly fitted or top-dose-only effect; inactive = no such curve, though single readings can be large or run the other way; also: nearly all actives have a fitted effect of over 50% in size
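Fission yeast RE007 carrying one integrated HIV-1 vpr copy, seeded at OD 0.01 in PMG+AL medium with 23 nL pinned compound. Grown 24 h at 30 degrees; viability read by BacTiter-Glo luminescence after 5 min.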
TbPYK inhibitor: inhibitors of Trypanosoma brucei pyruvate kinase | AID 624173 | TbPYK enzyme, Kinase-Glo Plus ATP luminescence, 45 min | 410,000 compounds, 0.12% hits | Potency, µM (titrated, usually from 76.8 µM), actives largely listed as inhibitors | Q57TT1; also: nearly all actives have a fitted effect of over 50% in size
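T. brucei PYK with substrate was exposed to pin-transferred compounds across a concentration series, then started with 130 uM ADP (final). After 45 min at room temperature, Kinase-Glo Plus luminescence was read, normalized and curve-fitted.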
LmPK inhibitor: LmPK (Leishmania mexicana) enzyme inhibition; purified LmPK, Kinase-Glo ATP luminescence, 1 h; Potency, µM (highest dose often 57.5 µM), actives largely listed as inhibitors; 290,000 compounds, 0.37% hits; AID 1721
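Purified LmPK (0.1 nM) with 0.5 mM PEP and 0.1 mM ADP in imidazole buffer pH 7.2 with MgCl2/KCl, 1 h at room temperature. ATP formed was read by luciferase luminescence and normalized to no-enzyme and uninhibited controls.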
Giardia FBPA inh: inhibitors of Giardia lamblia fructose-1,6-bisphosphate aldolase. A8B2U2. Potency, µM (series often up to 59.6 µM), hits mostly inhibitors. AID 2451. purified Giardia FBPA. 290,000 compounds, 0.71% hits; also: nearly all actives have a fitted effect of over 55% in size
Target sequence (A8B2U2 whole entry, looked up): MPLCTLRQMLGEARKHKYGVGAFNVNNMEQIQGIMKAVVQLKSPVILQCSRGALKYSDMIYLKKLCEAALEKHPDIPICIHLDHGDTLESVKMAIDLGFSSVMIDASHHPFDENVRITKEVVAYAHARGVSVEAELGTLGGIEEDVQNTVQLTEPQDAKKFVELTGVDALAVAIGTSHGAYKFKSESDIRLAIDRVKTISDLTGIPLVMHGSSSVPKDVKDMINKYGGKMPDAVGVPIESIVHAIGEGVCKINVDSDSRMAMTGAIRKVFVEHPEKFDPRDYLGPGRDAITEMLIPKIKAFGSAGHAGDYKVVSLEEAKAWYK
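Giardia FBPA (40 nM reagent) was preincubated 10 min at RT with compound (up to 57.5 uM final), then substrate plus GAPDH/TPI/NAD/arsenate coupling system with diaphorase/resazurin was added; resorufin fluorescence (525/598 nm) was read after 20 min.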
Shiga inhibitor: blocks Shiga toxin action in Vero cells | 290,000 compounds, 9.2% hits | inhibition, % at 38.7 µM | Vero cells, Shiga toxin protein synthesis inhibition reporter | AID 2315; in the data active = inhibition mostly above about 28%, no sharp cut-off; inactive = mostly below about 43%
CHX counter: affects cycloheximide protein synthesis inhibition readout, counter-screen. max response, %. cell reporter, cycloheximide protein synthesis inhibition counterscreen. AID 2314. 300,000 compounds, 12% hits; in the data active = max response mostly above about 13%, no sharp cut-off; inactive = mostly below about 14%; also: read at 38.3 µM for the half of the compounds with a filed dose
Of the large screens only hits and unclear results are named; the others gave an inactive call. Unless noted, calls follow the shape of the dose curve; as a rule, active = well fitted curve in the direction sought with a large enough effect; inconclusive = small, poorly fitted or top-dose-only effect, or another doubt; inactive = no such curve, though single readings can be large; an effect the other way counts as inactive or inconclusive.

C/C(Cn1cnc([N+](=O)[O-])n1)=N\NC(=O)c1ccccc1O	Shiga inhibitor 39, CHX counter 24
Cc1ccccc1Nc1nc(N)nc(CSc2ccc(F)cc2)n1	Shiga inhibitor 112, CHX counter 48
O=C(CCCc1c[nH]c2ccccc12)Nc1ccc2ccccc2c1	Shiga inhibitor 68, CHX counter 38
COc1ccc(NC(=O)C2=C(C)Nc3ncnn3C2c2sccc2C)cc1 (stereo not drawn)	none (no result: RE007 growth inh, LmPK inhibitor, Giardia FBPA inh, Shiga inhibitor, CHX counter)
CCOc1ccc2nc(N3CCC(C(=O)Nc4ccccc4CC)CC3)sc2c1	none (no result: RE007 growth inh, LmPK inhibitor, Giardia FBPA inh, Shiga inhibitor, CHX counter)
CSc1ccccc1OCc1cc(C(=O)N(C)Cc2ccc(C)o2)no1	TbPYK inhibitor inconclusive, Shiga inhibitor 79, CHX counter 54
CCCN1CN(Cc2ccco2)c2nc3ccccc3n2C1	CHX counter 36.2
O=C(Nc1ccc2c(c1)OCO2)c1cnn2cccnc12	Shiga inhibitor 74, CHX counter 49
Cc1cccc(C(=O)Nc2ccc(C(=O)OCc3cc(=O)n4c(C)csc4n3)cc2)c1	none (no result: RE007 growth inh, LmPK inhibitor, Giardia FBPA inh, Shiga inhibitor, CHX counter)
CCOc1ccc(CNC(=O)CN2C(=O)CCn3nc(-c4cn(C)c5ccccc45)cc32)cc1OC	none (no result: RE007 growth inh, LmPK inhibitor, Giardia FBPA inh, Shiga inhibitor, CHX counter)
COc1cccc(C(=O)N/N=c2\sc3ccccc3n2C)c1	CHX counter 15
CCC(C)C(=O)OC1CCC=C2C=CC(C)C(CCC3CC(O)CC(=O)O3)[C@@H]21 (stereo partly drawn)	none (no result: RE007 growth inh, LmPK inhibitor, Shiga inhibitor, CHX counter)
Cc1ccc(-c2nc3ccccn3c2NCc2ccc3c(c2)OCO3)cc1	Shiga inhibitor 54, CHX counter 45
O=c1oc(-c2cccs2)nc2sc3c(c12)CCCC3	none
CN1C(C(=O)NCc2ccco2)CC2Cn3c(nc4cc(Cl)c(Cl)cc43)C21 (stereo not drawn)	CHX counter 13
COc1cc(-c2nnc(SCC(=O)N(C)C3CCCCC3)o2)cc(OC)c1OC	none (no result: RE007 growth inh, LmPK inhibitor, Giardia FBPA inh, Shiga inhibitor, CHX counter)
CCn1c(-c2cc(Cl)ccc2OC)n[nH]c1=S	TbPYK inhibitor 11µM, LmPK inhibitor inconclusive
Cc1cc(OCC(=O)Nc2ccccn2)c2c(C)cc(=O)oc2c1	none (no result: Giardia FBPA inh)
CC(=O)Cc1nsc(NC(=O)c2ccc(-c3ccc(Cl)c(C(F)(F)F)c3)o2)n1	none
O=c1[nH]c(/C=C/c2ccc(Br)cc2)nc2c1cnn2-c1ccccc1	none (no result: RE007 growth inh, TbPYK inhibitor)
Cc1ccc(-n2c(C)cc(C(=O)COC(=O)c3c(C)noc3C)c2C)cc1	Shiga inhibitor 104, CHX counter 39
CC(C)Cn1[nH]c2c3c(ccc2c1=O)C(=O)c1ccccc1C3=O	Giardia FBPA inh inconclusive, CHX counter 27
CCC(=O)N/N=c1/sc2ccccc2n1C	none
O=C(CN1CCCCC1)N1CCc2ccccc21	none
CC(=O)c1ccc(S(=O)(=O)N2CCCC2)cc1	Shiga inhibitor 81.8, CHX counter 43.0
COC(=O)c1cc2oc(C)cc2n1Cc1ccc(Br)cc1F	none (no result: RE007 growth inh, LmPK inhibitor, Giardia FBPA inh, Shiga inhibitor, CHX counter)
COC1C(OC(=O)/C=C/C=C/C=C/C=C/C(=O)O)CCC2(CO2)C1C1(C)OC1CC=C(C)C (stereo not drawn)	none (no result: RE007 growth inh, LmPK inhibitor, Giardia FBPA inh, Shiga inhibitor, CHX counter)
O=C(Nc1cccc(O)c1)c1cnn2cccnc12	Shiga inhibitor 101, CHX counter 40
COCC1CCCN(C(=O)c2cc(COc3ccc(C(C)=O)cc3)on2)C1 (stereo not drawn)	none (no result: LmPK inhibitor, Giardia FBPA inh, Shiga inhibitor, CHX counter)
C/C(=N/NS(=O)(=O)c1ccc(F)cc1)c1ccc(NC(=O)c2ccc(C)o2)cc1	CHX counter 35
COCCNC(=O)COc1ccc(Br)cc1Cl	CHX counter 32.5
CCc1ccccc1NC(=O)Cn1c(=O)oc2ccccc21	none (no result: RE007 growth inh, LmPK inhibitor, Giardia FBPA inh, Shiga inhibitor, CHX counter)
O=[N+]([O-])c1cccc(-c2ccc(SCc3cccnc3)nn2)c1	CHX counter 44.1
[O-]/C(=C(\C(=S)Nc1cccc2ccccc12)[n+]1ccccc1)c1cccs1	Giardia FBPA inh inconclusive, CHX counter 19.2
CN1C(C(=O)NCc2ccco2)CC2Cn3c(nc4cc5ccccc5cc43)C21 (stereo not drawn)	none
CC(C)[C@@H](OCc1ccccc1)[C@H](C)/C=N\OC[C@@H](O)[C@@H]1O[C@@H]2OC(C)(C)O[C@@H]2[C@H]1O	none (no result: RE007 growth inh, TbPYK inhibitor, LmPK inhibitor, Shiga inhibitor, CHX counter)
CC(=O)C1=NN(c2ccccc2)C(c2ccc3c(c2)OCO3)N1c1ccc(N2CCOCC2)cc1 (stereo not drawn)	none (no result: RE007 growth inh)
C/C(Cn1cnc([N+](=O)[O-])n1)=N/NC(=O)COc1ccccc1Cl	none

Screening results from PubChem.
